Measured values: PubChem BioAssay (NCI)
About 83,000 compounds went through this panel and 20% of them were active in at least one assay; those are over-represented in the sample as a whole.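 Single-dose data. Exposure time 48 hours. Values below 10 considered active.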 A number with no mark means an inactive call. The source made the active and inactive calls.

test system: SR leukemia; experiment: NCI-60 one-dose screen, 48 h (100 = growth as untreated, 0 = no growth, -100 = all killed); conditions: 10 µM unless noted

Structure (SMILES)	growth
S=c1[nH]nc2ccccn12	95.7%
N#CC1C(=N)Cc2ccccc2-c2ccccc21 (stereo unspecified)	26.7%
COc1c(N)c2c(c([N+](=O)[O-])c1OC)C(=O)OC2	91.2%
CC(=O)O[C@H]1CC[C@@]2(C)C(=CC[C@@H]3[C@@H]2CC[C@]2(C)C(=O)N(O)C(=O)C[C@@H]32)C1	74.8%
C/C(=N\NC(=O)C(C)SC(C)C(=O)N/N=C(\C)c1cccnc1)c1cccnc1 (stereo unspecified)	79.6%
Cc1cc(Nc2ccc(F)cc2)nc(N2CCN(c3ccnc4cc(Cl)ccc34)CC2)n1	2.7% (active)
COC(=O)[C@@H]1[C@H]2C[C@H]3c4[nH]c5cc(OC)ccc5c4CCN3C[C@@H]2C[C@H](OC(=O)/C=C/c2ccnc(OC)c2)[C@H]1OC	73.1%
Fc1cccc(-c2[nH]nc3nc(Nc4cccnc4)sc23)c1	15%
O=C(c1ccccc1)C(CN1CCOCC1)c1ccccc1 (stereo unspecified)	-0.205% (active)
CCOc1ccc(NC(=O)c2ccccc2-c2ccccc2C(=O)O)cc1	89.7%
Cc1ccc(Nc2c(C(N)=O)cnc3ccc(S(=O)(=O)Nc4cc(C)on4)cc23)cc1	101%
Cn1cc(-c2csc(-c3cn(C(=O)OC(C)(C)C)c4ccc(Br)cc34)n2)c2cccnc21	58%
CC1=CC(=O)N(c2cccc3c(N4C(=O)C=C(C)C4=O)cccc23)C1=O	-21.1% (active)
Cn1cc(-c2nc(-c3cn(C)c4ncccc34)cs2)c2ccccc21	18.4%
O=C(/C=C/c1cccc(O)c1)c1ccccc1O	36%
Cc1cc(C)nc(NC(N)=NCCc2ccccc2)n1	19.2%
O=C(N/N=C\c1ccccc1O)C1CC1	104%
CC(C)=CCC/C(C)=C/CC/C(C)=C/CC/C(C)=C/CSC[C@H](NC(=O)CCCCCN1CCN(C)CC1)C(=O)NC1CCCCC1	2.5% (active)
Oc1cccc2oc(=S)[nH]c12	90.4%

Structure (SMILES)	growth
COc1ccc(C(=O)c2cc(OC)c(OC)c(OC)c2)cc1/C=C/C(=O)c1cc(OC)c(OC)c(OC)c1	43.2%
Clc1ccc2[nH]cc(-c3nc(-c4c[nH]c5ncccc45)cs3)c2c1	9.06% (active)
O=C(NC1=CC(=O)c2ccccc2C1=O)c1ccccc1	-0.906% (active)
COc1ccc2[nH]cc(-c3nc(-c4c[nH]c5ncccc45)cs3)c2c1	-7.54% (active)
C#Cc1cc2c(N)c(C(=O)c3cc(OC)c(OC)c(OC)c3)[nH]c2cc1OC	7.33% (active)
COc1cc2[nH]c(C(=O)c3cc(OC)c(OC)c(OC)c3)c(N)c2cc1C#CCO	0.173% (active)
Cn1c2c(c3ccc(Cl)cc31)-n1cccc1C2=O	67.1%
Cn1cc(-c2nc(-c3cn(C)c4ncccc34)cs2)c2cc(F)ccc21	22.4%
Oc1ccccc1/C=N\NC(=S)Nc1ccc(F)cc1	11.5%
CC1c2ccccc2N(S(=O)(=O)c2ccccc2)C1C (stereo unspecified)	34.8%
CC(C)=CCC/C(C)=C/CC/C(C)=C/CSC[C@H](NC(=O)CCCCCN1CCN(C)CC1)C(=O)NC1CCCCCC1	-20.1% (active)
O=[N+]([O-])c1ccc(/C=N\Nc2ccccc2)cc1	106%
C(=C\c1c[nH]c2ccccc12)/c1ccc2ccccc2n1	67.5%
Cn1cc(-c2csc(-c3c[nH]c4ccc(F)cc34)n2)c2cccnc21	27.2%
Nc1c(Cl)cc(N=Nc2ccccc2)cc1Cl	85.4%
CC(=O)O[C@H]1CC[C@@]2(C)[C@@H](CC[C@@H]3[C@@H]2CC(=O)[C@@]2(C)[C@H]3C[C@@H](C3CCCC3=O)[C@@H]2C(C)=O)C1 (stereo partly specified)	87.9%
CC(=O)Oc1ccccc1C(=O)/C=C/c1cccc([N+](=O)[O-])c1	-30.8% (active)
O=C(O)c1cccc2c1C(=O)N(c1ccc3c(c1)Cc1ccccc1-3)C2=O	102%
Brc1ccc2[nH]cc(-c3nc(-c4c[nH]c5ncccc45)cs3)c2c1	9.23% (active)

test system: RPMI-8226 leukemia; experiment: as above; conditions: 10 µM unless noted

Structure (SMILES)	growth
S=c1[nH]nc2ccccn12	108%
N#CC1C(=N)Cc2ccccc2-c2ccccc21 (stereo unspecified)	52.3%
COc1c(N)c2c(c([N+](=O)[O-])c1OC)C(=O)OC2	99.9%
CC(=O)O[C@H]1CC[C@@]2(C)C(=CC[C@@H]3[C@@H]2CC[C@]2(C)C(=O)N(O)C(=O)C[C@@H]32)C1	52.8%
C/C(=N\NC(=O)C(C)SC(C)C(=O)N/N=C(\C)c1cccnc1)c1cccnc1 (stereo unspecified)	101%
Cc1cc(Nc2ccc(F)cc2)nc(N2CCN(c3ccnc4cc(Cl)ccc34)CC2)n1	12.5%
COC(=O)[C@@H]1[C@H]2C[C@H]3c4[nH]c5cc(OC)ccc5c4CCN3C[C@@H]2C[C@H](OC(=O)/C=C/c2ccnc(OC)c2)[C@H]1OC	69.6%
Fc1cccc(-c2[nH]nc3nc(Nc4cccnc4)sc23)c1	27.2%
O=C(c1ccccc1)C(CN1CCOCC1)c1ccccc1 (stereo unspecified)	-8.68% (active)
CCOc1ccc(NC(=O)c2ccccc2-c2ccccc2C(=O)O)cc1	101%
Cc1ccc(Nc2c(C(N)=O)cnc3ccc(S(=O)(=O)Nc4cc(C)on4)cc23)cc1	103%
Cn1cc(-c2csc(-c3cn(C(=O)OC(C)(C)C)c4ccc(Br)cc34)n2)c2cccnc21	84.5%
CC1=CC(=O)N(c2cccc3c(N4C(=O)C=C(C)C4=O)cccc23)C1=O	21.5%
Cn1cc(-c2nc(-c3cn(C)c4ncccc34)cs2)c2ccccc21	39.6%
O=C(/C=C/c1cccc(O)c1)c1ccccc1O	28%
Cc1cc(C)nc(NC(N)=NCCc2ccccc2)n1	49.7%
O=C(N/N=C\c1ccccc1O)C1CC1	107%
CC(C)=CCC/C(C)=C/CC/C(C)=C/CC/C(C)=C/CSC[C@H](NC(=O)CCCCCN1CCN(C)CC1)C(=O)NC1CCCCC1	63.4%
Oc1cccc2oc(=S)[nH]c12	106%

Structure (SMILES)	growth
COc1ccc(C(=O)c2cc(OC)c(OC)c(OC)c2)cc1/C=C/C(=O)c1cc(OC)c(OC)c(OC)c1	67%
Clc1ccc2[nH]cc(-c3nc(-c4c[nH]c5ncccc45)cs3)c2c1	37.6%
O=C(NC1=CC(=O)c2ccccc2C1=O)c1ccccc1	4.25% (active)
COc1ccc2[nH]cc(-c3nc(-c4c[nH]c5ncccc45)cs3)c2c1	40.9%
C#Cc1cc2c(N)c(C(=O)c3cc(OC)c(OC)c(OC)c3)[nH]c2cc1OC	26.7%
COc1cc2[nH]c(C(=O)c3cc(OC)c(OC)c(OC)c3)c(N)c2cc1C#CCO	26.8%
Cn1c2c(c3ccc(Cl)cc31)-n1cccc1C2=O	88.3%
Cn1cc(-c2nc(-c3cn(C)c4ncccc34)cs2)c2cc(F)ccc21	38%
Oc1ccccc1/C=N\NC(=S)Nc1ccc(F)cc1	41.1%
CC1c2ccccc2N(S(=O)(=O)c2ccccc2)C1C (stereo unspecified)	91.9%
CC(C)=CCC/C(C)=C/CC/C(C)=C/CSC[C@H](NC(=O)CCCCCN1CCN(C)CC1)C(=O)NC1CCCCCC1	51.8%
O=[N+]([O-])c1ccc(/C=N\Nc2ccccc2)cc1	67.8%
C(=C\c1c[nH]c2ccccc12)/c1ccc2ccccc2n1	44.7%
Cn1cc(-c2csc(-c3c[nH]c4ccc(F)cc34)n2)c2cccnc21	52%
Nc1c(Cl)cc(N=Nc2ccccc2)cc1Cl	89.9%
CC(=O)O[C@H]1CC[C@@]2(C)[C@@H](CC[C@@H]3[C@@H]2CC(=O)[C@@]2(C)[C@H]3C[C@@H](C3CCCC3=O)[C@@H]2C(C)=O)C1 (stereo partly specified)	91.2%
CC(=O)Oc1ccccc1C(=O)/C=C/c1cccc([N+](=O)[O-])c1	-17.4% (active)
O=C(O)c1cccc2c1C(=O)N(c1ccc3c(c1)Cc1ccccc1-3)C2=O	110%
Brc1ccc2[nH]cc(-c3nc(-c4c[nH]c5ncccc45)cs3)c2c1	39.9%
